Results published in PubChem BioAssay (NCATS).
Inconclusive results are not listed. A call without a number means that no potency is given here. Calls of active or inactive are those of the source. Calls follow the shape of the dose curve; as a rule, active = well fitted curve in the direction sought with a large enough effect; inconclusive = small, poorly fitted or top-dose-only effect, or another doubt; inactive = no such curve, though single readings can be large; an effect the other way counts as inactive or inconclusive. Numbered stars: 1 amine (or outer) side, 2 acyl side, 3 side chain; on linkers, the order of the positions; unused ones are H or OH. Bridge positions count the residues as written; N and C are the ends. Square brackets hold non-standard residues; d marks the D form. Peptide text beside a SMILES is read from it. * marks the point of attachment. ξ: configuration not given here. ΔAla(Z-3-ureido) = NC(=O)N/C=C(\N)C(=O)O; X3 = NC1=NCCC(C(N[*:1])C(=O)[*:2])N1; ξβ3hOrn = NCCCC(N)CC(=O)*; Dap = NC[CH](N)C(=O)O

Target: Luciferin 4-monooxygenase (Photinus pyralis) (UniProt P08659)
Assay: Biochemical firefly luciferase enzyme assay for NPC (AID 624030);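 also: purified P. pyralis luciferase at 10 nM with luciferin and ATP substrate; nearly all actives have a fitted effect of over 70% in size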
Settings: purified P. pyralis luciferase, luminescence, 5 min; series mostly up to 58.6 µM
Summary of the method: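 Counter-screen for direct inhibition of the luciferase enzyme by approved-drug library compounds, run at 10 nM enzyme in 50 mM Tris acetate (final). Luminescence was read within 5 min of enzyme-buffer addition and normalized to PTC124 versus DMSO (0%).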

Sequence of Luciferin 4-monooxygenase (Photinus pyralis) (P08659 whole entry, looked up): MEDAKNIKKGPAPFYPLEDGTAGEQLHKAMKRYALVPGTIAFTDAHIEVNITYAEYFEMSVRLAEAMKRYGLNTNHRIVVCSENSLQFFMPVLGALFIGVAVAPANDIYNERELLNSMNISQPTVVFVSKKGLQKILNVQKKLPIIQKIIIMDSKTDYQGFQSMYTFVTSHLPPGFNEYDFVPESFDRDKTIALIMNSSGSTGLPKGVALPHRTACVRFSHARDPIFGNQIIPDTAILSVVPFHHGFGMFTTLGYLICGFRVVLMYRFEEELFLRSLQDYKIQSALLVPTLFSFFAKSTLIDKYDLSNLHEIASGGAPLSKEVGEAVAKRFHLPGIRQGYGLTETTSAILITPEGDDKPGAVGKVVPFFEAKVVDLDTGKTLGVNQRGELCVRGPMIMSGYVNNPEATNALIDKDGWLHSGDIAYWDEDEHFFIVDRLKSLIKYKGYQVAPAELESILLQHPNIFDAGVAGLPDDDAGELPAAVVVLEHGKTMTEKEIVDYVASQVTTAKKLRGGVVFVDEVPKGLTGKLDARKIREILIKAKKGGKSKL

Structure (SMILES)	Potency
CC1(O)CCC2C3CCC4=CC(=O)CCC4(C)C3(F)C(O)CC21C (configuration not stated)	inactive
C[C@]12CCC(=O)C=C1CC[C@H]1C2CC[C@@]2(C)[C@@H]1CC[C@]2(C)O (some centres not stated)	inactive
CC(=O)Oc1ccc2c3c1OC1C(OC(C)=O)C=CC4[C@@H](C2)N(C)CC[C@]314 (some centres not stated)	inactive
COc1cc(CC(C)N)c(OC)cc1C (configuration not stated)	inactive
CC[C@H](OC(C)=O)C(C[C@H](C)NC)(c1ccccc1)c1ccccc1	inactive
CN[C@H](C)Cc1ccccc1	inactive
CC1[C@H]2Cc3ccc(O)cc3[C@]1(C)CCN2C (some centres not stated)	inactive
COc1ccc2c3c1OC1[C@H](O)CCC4[C@@H](C2)N(C)CC[C@]314 (some centres not stated)	inactive
CCC(=O)OC1[C@@H](N2CCCCC2)C[C@H]2[C@@H]3CC[C@H]4C[C@H](OC(C)=O)[C@@H](N5CCCCC5)C[C@]4(C)[C@H]3CC[C@]12C (some centres not stated)	inactive
C=CCC1(O)CCC2C3CCC4=CC(=O)CCC4=C3C=CC21C (configuration not stated)	inactive
Clc1ccc([C@H]2CC3CCC2N3)cn1 (some centres not stated)	inactive
CC(=O)OC1CC(OC2C(O)CC(OC3C(O)CC(O[C@H]4CC[C@]5(C)C6CC[C@]7(C)[C@@H](C8=CC(=O)OC8)[C@@H](O)C[C@]7(O)[C@@H]6CC[C@@H]5C4)OC3C)OC2C)OC(C)C1OC1OC(CO)C(O)C(O)C1O (some centres not stated)	inactive
Oc1ccc2c3c1O[C@H]1[C@@H](O)C=CC4[C@@H](C2)NCC[C@@]341 (some centres not stated)	inactive
Cc1ccc2c(c1)[C@]13CCCC[C@@H]1[C@@H](C2)N(C)CC3	inactive
COC1=CC=C2[C@H]3Cc4ccc(OC)c5c4[C@@]2(CCN3C)C1O5 (some centres not stated)	inactive

System: not listed separately
Assay: S16 Schwann cell PMP22 intronic element firefly luciferase assay (AID 624032); also: nearly all actives have a fitted effect of over 30% in size; also: potency is read from the fitted curve at half-maximal effect
Settings: S16 rat Schwann cells, PMP22 element FLuc, 24 h; series mostly up to 57.5 µM
Summary of the method: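 Rat S16 Schwann cells stably carrying a PMP22 intronic element-driven Fluc reporter were seeded overnight, then exposed to compounds for 24 h at 37 °C. Luminescence was normalized to PTC124 (positive control) and DMSO (0% activity).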

Structure (SMILES)	Potency
CC(=O)NC1[C@H]([C@H](O)[C@H](O)CO)OC(C(=O)O)=C[C@H]1N=C(N)N (some centres not stated)	inactive
NC(=O)Oc1ccc(Cc2ccccc2)cc1	inactive
NCCCC(N)CC(=O)NCC1NC(=O)C(CO)NC(=O)C(N)CNC(=O)C(C2CCN=C(N)N2)NC(=O)/C(=C/NC(N)=O)NC1=O (stereo not drawn) (H-[Dap]S[Dap](ξβ3hOrn)[ΔAla(Z-3-ureido)][X3]; lactam 1-C; configuration not given here)	inactive
C[C@]12C=CC(=O)N[C@@H]1CC[C@@H]1C2CC[C@]2(C)C(C(=O)Nc3cc(C(F)(F)F)ccc3C(F)(F)F)CC[C@@H]12 (some centres not stated)	16.1 µM (active)
CCCCCCCCCCCCCCCCCC[N+](C)(C)CCC[Si](OC)(OC)OC	0.572 µM (active)
C[n+]1c2cc(N)ccc2cc2ccc(N)cc21	1.81 µM (active)
Cc1ncc(C[n+]2csc(CCOP(=O)(O)O)c2C)c(N)n1	7.21 µM (active)
COc1cc(-c2ccc(-[n+]3nc(-c4ccccc4)nn3-c3ccc([N+](=O)[O-])cc3)c(OC)c2)ccc1-[n+]1nc(-c2ccccc2)nn1-c1ccc([N+](=O)[O-])cc1	14.4 µM (active)
Cc1cn([C@H]2C[C@H](O)[C@@H](CO)O2)c(=O)[nH]c1=O	inactive
CC1OC(OC2C(O)CC(OC3C(O)CC(OC4CCC5(C)C(CCC6C5CCC5(C)C(C7=CC(=O)OC7)CCC65O)C4)OC3C)OC2C)CC(O)C1O (configuration not stated)	10.2 µM (active)
NC(C(=O)O)[C@@H]1CC(Cl)=NO1 (some centres not stated)	2.56 µM (active)
CNC[C@H](O)c1ccc(OC(=O)C(C)(C)C)c(OC(=O)C(C)(C)C)c1	0.0098 µM (active)
